Each target was assayed with C#CCNC(=O)CCSSCCC(=O)NCCc1ccc(C=O)c(C=O)c1 (assay: lysine labeling ratio R10:1 (500 µM / 50 µM probe), SILAC-ABPP in living cells; higher = lower intrinsic lysine reactivity toward the probe, active = 2 or less). Conditions: HeLa; probe concentrations 500 vs 50 µM.
How it was run: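 Living SILAC light and heavy HeLa cells in PBS at room temperature were treated with an alkyne-tagged, disulfide-linked lysine probe at 50 µM or 500 µM, with forward and reverse label swaps. The mixed lysates were clicked to biotin-azide, digested with trypsin, captured on neutravidin, released with DTT, alkylated and run by LC-MS/MS on a TIMS-TOF Pro. R for each lysine is the filtered median high-probe/low-probe MS1 peptide ratio, taken again as the median over forward and reverse replicates. Any value above 20 is set to 20.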

Chain of UniProt Q15149 (Q15149 whole entry): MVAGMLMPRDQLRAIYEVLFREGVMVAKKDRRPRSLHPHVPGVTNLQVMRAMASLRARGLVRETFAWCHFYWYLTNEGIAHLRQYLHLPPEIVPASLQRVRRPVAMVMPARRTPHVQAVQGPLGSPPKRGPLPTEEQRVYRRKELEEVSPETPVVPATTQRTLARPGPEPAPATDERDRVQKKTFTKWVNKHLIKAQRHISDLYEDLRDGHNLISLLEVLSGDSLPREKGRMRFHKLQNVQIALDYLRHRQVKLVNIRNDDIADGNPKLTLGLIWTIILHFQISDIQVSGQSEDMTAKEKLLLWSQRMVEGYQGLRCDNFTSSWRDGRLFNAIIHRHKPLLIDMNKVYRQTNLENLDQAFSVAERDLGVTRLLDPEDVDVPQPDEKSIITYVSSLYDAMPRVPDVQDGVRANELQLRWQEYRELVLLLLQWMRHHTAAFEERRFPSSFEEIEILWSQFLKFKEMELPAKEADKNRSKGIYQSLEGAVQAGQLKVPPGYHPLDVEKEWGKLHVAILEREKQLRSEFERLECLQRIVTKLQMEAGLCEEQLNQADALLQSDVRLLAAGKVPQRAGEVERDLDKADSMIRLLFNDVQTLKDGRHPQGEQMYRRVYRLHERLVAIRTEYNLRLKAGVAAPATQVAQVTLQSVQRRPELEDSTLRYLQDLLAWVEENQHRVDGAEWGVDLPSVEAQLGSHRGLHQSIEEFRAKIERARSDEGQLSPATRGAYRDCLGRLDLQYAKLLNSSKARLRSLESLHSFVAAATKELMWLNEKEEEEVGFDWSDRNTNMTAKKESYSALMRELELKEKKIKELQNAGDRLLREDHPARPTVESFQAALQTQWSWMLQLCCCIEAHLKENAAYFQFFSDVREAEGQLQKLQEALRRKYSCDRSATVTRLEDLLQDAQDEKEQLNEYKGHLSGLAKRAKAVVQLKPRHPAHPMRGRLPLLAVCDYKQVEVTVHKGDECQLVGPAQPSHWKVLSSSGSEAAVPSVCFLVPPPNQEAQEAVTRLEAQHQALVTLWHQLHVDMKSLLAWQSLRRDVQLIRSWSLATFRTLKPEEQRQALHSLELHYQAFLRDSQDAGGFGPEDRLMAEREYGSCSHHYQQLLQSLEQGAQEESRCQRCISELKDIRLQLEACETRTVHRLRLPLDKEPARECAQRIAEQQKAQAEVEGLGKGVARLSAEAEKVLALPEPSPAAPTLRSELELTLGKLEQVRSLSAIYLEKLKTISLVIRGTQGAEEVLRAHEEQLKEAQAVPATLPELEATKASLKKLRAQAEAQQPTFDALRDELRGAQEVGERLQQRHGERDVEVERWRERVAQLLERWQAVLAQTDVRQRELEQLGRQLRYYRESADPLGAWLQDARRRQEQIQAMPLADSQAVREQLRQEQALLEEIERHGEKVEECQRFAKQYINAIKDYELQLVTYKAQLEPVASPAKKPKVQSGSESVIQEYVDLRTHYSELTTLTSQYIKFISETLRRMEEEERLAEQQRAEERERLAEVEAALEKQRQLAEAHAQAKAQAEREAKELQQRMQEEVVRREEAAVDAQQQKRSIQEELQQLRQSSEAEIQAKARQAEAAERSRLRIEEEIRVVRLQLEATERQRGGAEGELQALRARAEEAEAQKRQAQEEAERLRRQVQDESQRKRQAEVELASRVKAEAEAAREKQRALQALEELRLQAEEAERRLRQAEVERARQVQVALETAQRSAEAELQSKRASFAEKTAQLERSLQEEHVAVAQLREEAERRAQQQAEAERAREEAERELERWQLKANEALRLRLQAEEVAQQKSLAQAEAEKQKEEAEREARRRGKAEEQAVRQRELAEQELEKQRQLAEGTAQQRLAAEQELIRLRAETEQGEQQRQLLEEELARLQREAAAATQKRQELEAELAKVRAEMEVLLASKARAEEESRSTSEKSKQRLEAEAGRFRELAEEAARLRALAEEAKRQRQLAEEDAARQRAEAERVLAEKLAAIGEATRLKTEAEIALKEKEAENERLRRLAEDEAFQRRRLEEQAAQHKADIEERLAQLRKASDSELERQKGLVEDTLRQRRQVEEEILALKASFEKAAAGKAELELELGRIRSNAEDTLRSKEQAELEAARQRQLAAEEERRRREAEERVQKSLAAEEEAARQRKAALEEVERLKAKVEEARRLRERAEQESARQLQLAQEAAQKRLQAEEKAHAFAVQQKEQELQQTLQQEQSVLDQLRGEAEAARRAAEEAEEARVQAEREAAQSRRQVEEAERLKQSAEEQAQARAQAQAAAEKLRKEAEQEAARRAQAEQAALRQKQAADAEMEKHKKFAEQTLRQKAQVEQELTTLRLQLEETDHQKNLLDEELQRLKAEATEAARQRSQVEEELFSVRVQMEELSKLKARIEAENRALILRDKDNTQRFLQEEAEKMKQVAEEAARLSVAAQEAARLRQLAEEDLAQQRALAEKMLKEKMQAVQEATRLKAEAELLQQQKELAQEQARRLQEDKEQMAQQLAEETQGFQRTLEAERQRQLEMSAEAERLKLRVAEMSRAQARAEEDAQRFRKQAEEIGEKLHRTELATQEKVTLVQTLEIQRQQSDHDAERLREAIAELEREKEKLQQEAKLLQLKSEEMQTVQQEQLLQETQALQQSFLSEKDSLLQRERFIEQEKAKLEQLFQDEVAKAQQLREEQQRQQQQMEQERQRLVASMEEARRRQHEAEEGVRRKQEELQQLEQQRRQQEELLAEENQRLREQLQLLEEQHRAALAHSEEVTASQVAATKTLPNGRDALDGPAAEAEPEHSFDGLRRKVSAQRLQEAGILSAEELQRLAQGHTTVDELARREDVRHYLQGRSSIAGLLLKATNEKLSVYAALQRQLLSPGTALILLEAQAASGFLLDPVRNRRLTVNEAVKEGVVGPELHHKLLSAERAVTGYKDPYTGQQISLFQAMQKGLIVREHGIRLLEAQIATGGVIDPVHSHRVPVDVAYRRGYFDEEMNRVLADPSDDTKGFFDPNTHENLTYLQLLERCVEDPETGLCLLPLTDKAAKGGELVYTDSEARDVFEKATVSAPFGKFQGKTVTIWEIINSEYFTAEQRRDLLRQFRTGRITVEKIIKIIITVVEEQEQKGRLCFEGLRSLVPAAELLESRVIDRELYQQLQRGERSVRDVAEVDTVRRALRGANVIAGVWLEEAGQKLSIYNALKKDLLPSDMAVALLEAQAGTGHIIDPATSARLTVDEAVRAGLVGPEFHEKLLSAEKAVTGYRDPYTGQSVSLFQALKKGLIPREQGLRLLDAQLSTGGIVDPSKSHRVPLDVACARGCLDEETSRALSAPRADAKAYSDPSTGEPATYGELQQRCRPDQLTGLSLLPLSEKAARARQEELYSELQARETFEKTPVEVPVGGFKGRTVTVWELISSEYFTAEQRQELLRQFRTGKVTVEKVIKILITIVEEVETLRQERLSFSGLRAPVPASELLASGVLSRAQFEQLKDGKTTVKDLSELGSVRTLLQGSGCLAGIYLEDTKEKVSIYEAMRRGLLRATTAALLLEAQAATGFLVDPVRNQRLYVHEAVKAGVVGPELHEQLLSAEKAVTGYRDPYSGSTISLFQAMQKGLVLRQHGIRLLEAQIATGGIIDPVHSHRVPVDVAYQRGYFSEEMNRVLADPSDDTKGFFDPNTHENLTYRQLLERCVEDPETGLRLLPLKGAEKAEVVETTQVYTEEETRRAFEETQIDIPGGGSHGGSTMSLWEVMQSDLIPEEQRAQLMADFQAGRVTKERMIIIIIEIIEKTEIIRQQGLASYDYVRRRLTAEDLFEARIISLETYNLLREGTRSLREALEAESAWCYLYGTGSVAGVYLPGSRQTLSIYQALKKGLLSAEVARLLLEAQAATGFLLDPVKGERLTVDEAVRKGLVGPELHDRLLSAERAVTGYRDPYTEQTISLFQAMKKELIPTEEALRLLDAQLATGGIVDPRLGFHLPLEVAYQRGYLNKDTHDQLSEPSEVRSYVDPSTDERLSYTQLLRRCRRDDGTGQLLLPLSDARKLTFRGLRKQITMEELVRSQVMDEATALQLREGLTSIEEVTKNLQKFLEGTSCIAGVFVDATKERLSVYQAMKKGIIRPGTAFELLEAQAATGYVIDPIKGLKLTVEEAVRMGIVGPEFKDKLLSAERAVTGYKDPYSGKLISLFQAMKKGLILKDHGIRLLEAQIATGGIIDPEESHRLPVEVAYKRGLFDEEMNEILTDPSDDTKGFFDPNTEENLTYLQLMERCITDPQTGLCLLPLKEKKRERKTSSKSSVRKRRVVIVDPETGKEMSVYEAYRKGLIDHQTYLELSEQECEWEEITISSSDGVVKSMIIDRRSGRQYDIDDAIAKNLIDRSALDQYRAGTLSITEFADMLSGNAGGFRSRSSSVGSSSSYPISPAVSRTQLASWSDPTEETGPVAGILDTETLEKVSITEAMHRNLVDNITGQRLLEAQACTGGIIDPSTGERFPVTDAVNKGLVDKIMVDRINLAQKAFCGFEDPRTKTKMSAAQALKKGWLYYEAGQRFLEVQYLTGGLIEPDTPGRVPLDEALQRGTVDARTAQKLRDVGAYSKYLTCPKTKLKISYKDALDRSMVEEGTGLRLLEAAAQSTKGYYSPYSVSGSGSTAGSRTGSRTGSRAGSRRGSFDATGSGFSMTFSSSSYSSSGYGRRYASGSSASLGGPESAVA
Chain of UniProt P10909 (P10909 whole entry): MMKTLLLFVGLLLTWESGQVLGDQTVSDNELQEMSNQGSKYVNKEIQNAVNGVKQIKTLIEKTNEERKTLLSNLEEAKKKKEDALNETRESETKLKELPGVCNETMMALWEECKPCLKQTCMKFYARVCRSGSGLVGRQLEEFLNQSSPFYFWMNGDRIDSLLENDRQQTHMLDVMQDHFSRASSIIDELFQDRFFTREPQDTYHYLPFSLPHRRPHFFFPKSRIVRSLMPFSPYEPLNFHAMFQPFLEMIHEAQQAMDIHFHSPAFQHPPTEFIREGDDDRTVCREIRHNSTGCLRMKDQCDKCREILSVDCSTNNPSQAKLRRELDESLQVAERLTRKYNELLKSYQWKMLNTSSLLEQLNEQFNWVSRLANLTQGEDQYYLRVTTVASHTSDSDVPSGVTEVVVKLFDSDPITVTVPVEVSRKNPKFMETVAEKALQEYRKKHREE

Target | lysine labeling ratio R10:1
CD63 (lysine site: K194) (UniProt P08962) | 2.39 (inactive)
XRCC6 (lysine site: K338) (UniProt P12956) | 1.69 (active)
GPC1 (lysine site: K358) (UniProt P35052) | 1.32 (active)
UniProt P61981 (lysine site: K142) | 3.71 (inactive)
UniProt P62854 (lysine site: K113) | 7.15 (inactive)
PTGES2 (lysine site: K233) (UniProt Q9H7Z7) | 2.07 (inactive)
ATAD3B (lysine site: K117) (UniProt Q5T9A4) | 1.26 (active)
FAT4 (lysine site: K2215) (UniProt Q6V0I7) | 3.48 (inactive)
SLC44A1 (lysine site: K75) (UniProt Q8WWI5) | 2.45 (inactive)
STOM (lysine site: K235) (UniProt P27105) | 4.28 (inactive)
DSTN (lysine site: K132) (UniProt P60981) | 1.32 (active)
FAT1 (lysine site: K101) (UniProt Q14517) | 2.6 (inactive)
CACYBP (lysine site: K212) (UniProt Q9HB71) | 1.91 (active)
SAFB2 (lysine site: K829) (UniProt Q14151) | 1.92 (active)
EEA1 (lysine site: K583) (UniProt Q15075) | 3.77 (inactive)
CKAP4 (lysine site: K339) (UniProt Q07065) | 1.14 (active)
CLU (lysine site: K222) (UniProt P10909) | 0.58 (active)
FOLR1 (lysine site: K136) (UniProt P15328) | 7.36 (inactive)
ULBP2 (lysine site: K116) (UniProt Q9BZM5) | 5.14 (inactive)
UniProt Q9NYQ7 (lysine site: K2131) | 1.56 (active)

Target | lysine labeling ratio R10:1
LAMA5 (lysine site: K113) (UniProt O15230) | 4.71 (inactive)
UniProt Q15149 (lysine site: K2277) | 0.748 (active)
EGFR (lysine site: K500) (UniProt P00533) | 12.8 (inactive)
IGF1R (lysine site: K474) (UniProt P08069) | 3.24 (inactive)
EHD2 (lysine site: K32) (UniProt Q9NZN4) | 2.92 (inactive)
PLXNA3 (lysine site: K622) (UniProt P51805) | 1.94 (active)
UniProt P62987 (lysine site: K93) | 5.44 (inactive)
ITGA6 (lysine site: K144) (UniProt P23229) | 4.01 (inactive)
SCFD1 (lysine site: K572) (UniProt Q8WVM8) | 2.58 (inactive)
VIM (lysine site: K313) (UniProt P08670) | 10.6 (inactive)
UniProt P61026 (lysine site: K136) | 1.9 (active)
UniProt Q15149 (lysine site: K1896) | 5.17 (inactive)
TKT (lysine site: K310) (UniProt P29401) | 7.45 (inactive)
UniProt Q15149 (lysine site: K3685) | 6.03 (inactive)
PSMA2 (lysine site: K53) (UniProt P25787) | 2.94 (inactive)
UniProt Q9NRD8 (lysine site: K530) | 6.54 (inactive)
TPM4 (lysine site: K13) (UniProt P67936) | 3.28 (inactive)
CLU (lysine site: K62) (UniProt P10909) | 1.13 (active)
LAMB1 (lysine site: K1495) (UniProt P07942) | 4.06 (inactive)
CCT2 (lysine site: K441) (UniProt P78371) | 1.98 (active)
